From PubChem BioAssay (Tox21)
Records with an inconclusive call do not appear. Active and inactive are the calls of the source. Unless noted, calls follow the shape of the dose curve; as a rule, active = well fitted curve in the direction sought with a large enough effect in the repeat runs; inconclusive = weak or mixed curves; inactive = no such curve, though single readings can be large; an effect the other way counts as inactive or inconclusive.

Columns and labels:
[1] = qHTS assay to identify small molecule antagonists of the estrogen receptor beta (ER-beta) signaling pathway - cell viability counter screen (AID 1259382);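 also: HEK293T cells carrying ER-beta-UAS-bla reporter stimulated with estradiol; series mostly up to about 92 µM; nearly all actives have a fitted effect of over 55% in size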
How it was run: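 ER-beta-UAS-bla HEK293T cells in 2% charcoal-stripped FBS medium, treated with compound plus 1 nM 17-beta-estradiol for 16 h at 37C. Viability read by CellTiter-Glo luminescence after 30 min at room temperature in the same wells.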

[2] = molecular target: Estrogen receptor (Homo sapiens) (UniProt P03372); test: qHTS assay to identify small molecule agonists of the estrogen receptor alpha (ER-alpha) signaling pathway in the presence of an antagonist (AID 1259383; calls by dose curve; also: top concentration of the series differs between compounds; nearly all actives have a fitted effect of over 15% in size)
How it was run: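 VM7Luc4E2 cells express endogenous full-length ER-alpha with an ERE-luciferase reporter and were hormone-deprived for 5 days. Compounds at 15 concentrations were added with 10.0nM ICI-182,780 for 22hr at 37C. Luminescence was read with ONE-Glo.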

[3] = qHTS assay to identify small molecule agonists or antagonists of the thyroid stimulating hormone receptor (TSHR) signaling pathway - wild type cell line counter screen (AID 1259384; calls by dose curve)
How it was run: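 Counter screen in untransfected Hek293: compounds (15-point titration, triplicate) plus phosphodiesterase inhibitor Ro20-1724 added after 18 h plating; 30 min RT. Intracellular cAMP via competitive d2/cryptate immunoassay, 1 h incubation.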

[4] = molecular target: Thyrotropin receptor (Homo sapiens) (UniProt P16473); test: qHTS assay to identify small molecule antagonists of the thyroid stimulating hormone receptor (TSHR) signaling pathway (AID 1259385; calls by dose curve; also: nearly all actives have a fitted effect of over 20% in size)
How it was run: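 Antagonist mode: compound-treated TSHR-expressing HEK293 cells were stimulated with 1.5 ng/mL TSH (final) in presence of Ro20-1724 for 30 min at RT. HTRF cAMP detection after 1 h; each compound tested at 15 concentrations, triplicate.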

[5] = qHTS assay to identify small molecule agonists of the estrogen receptor alpha (ER-alpha) signaling pathway in the presence of an antagonist - cell viability counter screen (AID 1259386);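 also: series mostly up to about 92 µM; cells exposed to compounds for 22 h at 37 °C before the viability read; nearly all actives have a fitted effect of over 30% in size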
How it was run: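 Cell viability in VM7Luc4E2 cells (endogenous full-length ER-alpha) measured by CellTiter-Fluor fluorescence in the same wells as the luciferase screen. Cells pre-cultured 5 days in charcoal-stripped serum, then treated 22 h with compounds at 15 concentrations plus 10.0nM ICI-182,780.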

[6] = molecular target: Progesterone receptor (Homo sapiens) (UniProt P06401); test: qHTS assay to identify small molecule agonists of the progesterone receptor (PR) signaling pathway (AID 1346784; calls by dose curve; also: nearly all actives have a fitted effect of over 30% in size)
How it was run: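 Compounds were tested for PR agonism in HEK 293T cells bearing a beta-lactamase gene under UAS control. Treatment lasted 16 hr at 37C; signal came from fluorescence of a FRET substrate.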

[7] = molecular target: Progesterone receptor (Homo sapiens) (UniProt P06401); test: qHTS assay to identify small molecule antagonists of the progesterone receptor (PR) signaling pathway (AID 1346795; active = well fitted inhibition curve with a large enough effect in the signal ratio in the repeat runs, not every such curve was filed as active; the % refers to the signal ratio)
How it was run: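 In HEK293T cells bearing the PR-UAS-bla reporter, compound effects on promegestone-driven (1 nM) beta-lactamase expression are assessed after 16 hr using a fluorescent FRET substrate incubated 2 hr at room temperature.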

[8] = qHTS assay to identify small molecule antagonists of the progesterone receptor (PR) signaling pathway - cell viability counter screen (AID 1346798); also: series mostly up to about 92 µM; nearly all actives have a fitted effect of over 50% in size
How it was run: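 Following a 4 hr attachment, PR-UAS-bla HEK293T cells in charcoal-stripped FBS medium were exposed to compounds with R5020 for 16 hr; CellTiter-Glo was added and luminescence read after 30 min at room temperature.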

[9] = qHTS assay to identify small molecule agonists of the progesterone receptor (PR) signaling pathway - cell viability counter screen (AID 1346799; calls by dose curve; also: nearly all actives have a fitted effect of over 45% in size)
How it was run: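 Here, 3,000 PR-UAS-bla HEK293T cells per well were treated with compounds for 16 hr after a 6 hr preincubation at 37C and 5% CO2; cell viability is the CellTiter-Glo luminescence signal.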

[10] = qHTS assay to identify small molecule antagonists of the TGF-beta/Smad signaling pathway - cell viability counter screen (AID 1346824); also: nearly all actives have a fitted effect of over 50% in size
How it was run: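 Cytotoxicity counter-screen run in the same wells as the beta-lactamase Smad reporter read: CellTiter-Glo luminescence after 30 min at room temperature. HEK 293T SBE-bla cells had 5 hr compound exposure at 37 C with TGF-beta1 (0.25 ng/mL stock).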

[11] = qHTS assay to identify small molecule agonists of the TGF-beta/Smad signaling pathway - cell viability counter screen (AID 1346829); also: top concentration of the series differs between compounds; nearly all actives have a fitted effect of over 45% in size
How it was run: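 HEK 293T SBE-bla line, 5 hr compound exposure at 37 C, multiplexed CellTiter-Glo viability read by luminescence.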

[12] = qHTS assay to identify small molecule agonists of the TGF-beta/Smad signaling pathway (AID 1346859; active = well fitted activation curve with a large enough effect in the signal ratio in the repeat runs, not every such curve was filed as active; the % refers to the signal ratio; also: series mostly up to about 77 µM)
How it was run: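 Each well held 4,000 SBE-bla HEK 293T cells incubated overnight before compound addition; 5 hr later the cleavable FRET substrate went on for 2 hr at room temperature, and fluorescence was read at two emissions.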

[13] = molecular target: Thyrotropin-releasing hormone receptor (Homo sapiens) (UniProt P34981); test: qHTS assay to identify small molecule antagonists of the thyrotropin-releasing hormone receptor (TRHR) signaling pathway (AID 1346877; active = well fitted inhibition curve with a large enough effect in the repeat runs, not every such curve was filed as active; also: series mostly up to about 51 µM)
How it was run: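 TRHR-expressing HEK293 cells loaded with calcium dye for 2 h at 37 C; compounds pre-incubated 5 min at room temperature before TRH challenge at 1 nM final. Intracellular calcium fluorescence read kinetically for 3 min; 15 concentrations in triplicate.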

[14] = molecular target: Thyrotropin-releasing hormone receptor (Homo sapiens) (UniProt P34981); test: qHTS assay to identify small molecule agonists of the thyrotropin-releasing hormone receptor (TRHR) signaling pathway (AID 1346891; calls by dose curve; also: series mostly up to about 58 µM)
How it was run: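 Screening of agonists relied on calcium signalling in HEK293 cells expressing human TRHR: dye loading 2 h at 37 °C preceded compound addition and a 3-min fluorescence time course.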

[15] = Human pregnane X receptor (PXR) small molecule agonists, qHTS cell viability counter screen (AID 1346977); also: nearly all actives have a fitted effect of over 50% in size
How it was run: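 Tox21 qHTS format; PXR-Luc HepG2, 2,000/well, charcoal-stripped FBS 5%. Cpd exposure 24hr. Read: CellTiter-Fluor fluorescence, multiplexed with luciferase.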

[16] = Caspase-3/7 induction in HepG2 cells by small molecules, qHTS assay (AID 1346978); also: nearly all actives have a fitted effect of over 15% in size
How it was run: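 Caspase-3/7 induction was measured by Caspase-Glo 3/7 luminescence (30 min, room temperature) after a 17 hr compound exposure of wild-type HepG2 cells seeded at 2,000 per well and pre-incubated 5 hr.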

[17] = Caspase-3/7 induction in CHO-K1 cells by small molecules, qHTS assay (AID 1346980); also: nearly all actives have a fitted effect of over 15% in size
How it was run: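 Luminescent Caspase-Glo 3/7 read (30min, room temperature) quantified apoptosis induction. Cells were wild-type CHO-K1, treated with compound for 17hr at 37 C and 5% CO2.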

[18] = Caspase-3/7 induction in HepG2 cells by small molecules, qHTS cell viability counter screen (AID 1346981); also: series mostly up to about 92 µM; nearly all actives have a fitted effect of over 30% in size
How it was run: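 Wild-type HepG2 cells, 2,000/well, settled 5 hr at 37 C, 5% CO2 before compound addition. Viability read by CellTiter-Fluor fluorescence, reagent added after 16 hr compound exposure, then 1 hr at 37C, in the same wells as the caspase read.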

[19] = Caspase-3/7 induction in CHO-K1 cells by small molecules, qHTS cell viability counter screen (AID 1346979); also: nearly all actives have a fitted effect of over 35% in size
How it was run: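 CellTiter-Fluor viability check, qHTS format: wild-type CHO-K1, 16hr compound treatment, 1hr reagent incubation, fluorescence read.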

[20] = molecular target: Nuclear receptor subfamily 1 group I member 2 (Homo sapiens) (UniProt O75469); test: Human pregnane X receptor (PXR) small molecule agonists, qHTS assay (AID 1346982); also: nearly all actives have a fitted effect of over 35% in size
How it was run: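 PXR-Luc HepG2 reporter cells (CYP3A4-driven luciferase) in 5% charcoal-stripped FBS medium, plated 5 h before compound addition, then treated 24 h at 37C. Luciferase read by ONE-Glo luminescence after 30 min at room temperature.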

Measured: Potency

Nuclear receptor subfamily 1 group I member 2 (Homo sapiens), sequence (O75469 whole entry, looked up): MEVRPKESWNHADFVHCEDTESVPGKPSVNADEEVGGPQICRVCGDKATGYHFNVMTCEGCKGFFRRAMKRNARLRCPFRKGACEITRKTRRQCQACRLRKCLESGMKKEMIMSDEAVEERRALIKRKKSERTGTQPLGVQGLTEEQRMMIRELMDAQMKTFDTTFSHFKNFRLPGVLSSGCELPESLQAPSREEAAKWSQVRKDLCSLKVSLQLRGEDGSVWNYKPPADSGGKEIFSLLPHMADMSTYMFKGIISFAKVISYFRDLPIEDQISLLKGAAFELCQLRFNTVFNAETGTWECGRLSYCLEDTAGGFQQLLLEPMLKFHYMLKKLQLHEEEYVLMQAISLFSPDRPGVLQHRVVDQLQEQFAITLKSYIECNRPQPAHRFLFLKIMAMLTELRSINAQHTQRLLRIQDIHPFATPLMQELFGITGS
Thyrotropin-releasing hormone receptor (Homo sapiens), sequence (P34981 whole entry, looked up): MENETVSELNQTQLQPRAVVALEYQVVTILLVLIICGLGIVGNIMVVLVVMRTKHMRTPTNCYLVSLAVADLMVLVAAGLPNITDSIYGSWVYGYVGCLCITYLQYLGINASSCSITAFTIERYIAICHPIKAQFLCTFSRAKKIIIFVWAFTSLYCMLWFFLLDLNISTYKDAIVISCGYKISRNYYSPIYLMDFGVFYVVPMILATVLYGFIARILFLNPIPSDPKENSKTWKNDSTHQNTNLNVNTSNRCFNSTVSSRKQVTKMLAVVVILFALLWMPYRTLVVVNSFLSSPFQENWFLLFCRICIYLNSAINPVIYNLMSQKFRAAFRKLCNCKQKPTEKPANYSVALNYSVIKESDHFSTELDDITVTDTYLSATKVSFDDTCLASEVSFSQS
Thyrotropin receptor (Homo sapiens), sequence (P16473 whole entry, looked up): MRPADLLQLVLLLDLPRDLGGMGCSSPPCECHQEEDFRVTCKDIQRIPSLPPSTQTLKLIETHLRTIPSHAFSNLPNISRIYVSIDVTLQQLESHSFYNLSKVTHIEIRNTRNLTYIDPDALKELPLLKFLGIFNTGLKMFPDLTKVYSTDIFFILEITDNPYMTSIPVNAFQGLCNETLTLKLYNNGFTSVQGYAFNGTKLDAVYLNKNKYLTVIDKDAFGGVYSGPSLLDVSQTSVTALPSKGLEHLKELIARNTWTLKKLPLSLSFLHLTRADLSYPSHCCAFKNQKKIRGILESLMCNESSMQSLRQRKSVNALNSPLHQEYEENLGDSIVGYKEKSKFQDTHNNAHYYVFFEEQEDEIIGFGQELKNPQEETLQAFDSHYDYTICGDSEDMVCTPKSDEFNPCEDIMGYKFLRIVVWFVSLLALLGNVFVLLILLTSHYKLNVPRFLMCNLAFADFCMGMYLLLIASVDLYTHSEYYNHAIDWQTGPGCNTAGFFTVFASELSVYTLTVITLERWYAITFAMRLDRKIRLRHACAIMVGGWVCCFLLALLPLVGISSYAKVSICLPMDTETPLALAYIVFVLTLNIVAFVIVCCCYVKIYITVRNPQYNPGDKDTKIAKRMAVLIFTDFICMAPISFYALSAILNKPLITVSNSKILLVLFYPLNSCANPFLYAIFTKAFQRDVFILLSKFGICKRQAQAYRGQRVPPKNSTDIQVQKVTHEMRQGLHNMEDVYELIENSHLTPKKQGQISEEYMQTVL
Estrogen receptor (Homo sapiens), sequence (P03372 whole entry, looked up): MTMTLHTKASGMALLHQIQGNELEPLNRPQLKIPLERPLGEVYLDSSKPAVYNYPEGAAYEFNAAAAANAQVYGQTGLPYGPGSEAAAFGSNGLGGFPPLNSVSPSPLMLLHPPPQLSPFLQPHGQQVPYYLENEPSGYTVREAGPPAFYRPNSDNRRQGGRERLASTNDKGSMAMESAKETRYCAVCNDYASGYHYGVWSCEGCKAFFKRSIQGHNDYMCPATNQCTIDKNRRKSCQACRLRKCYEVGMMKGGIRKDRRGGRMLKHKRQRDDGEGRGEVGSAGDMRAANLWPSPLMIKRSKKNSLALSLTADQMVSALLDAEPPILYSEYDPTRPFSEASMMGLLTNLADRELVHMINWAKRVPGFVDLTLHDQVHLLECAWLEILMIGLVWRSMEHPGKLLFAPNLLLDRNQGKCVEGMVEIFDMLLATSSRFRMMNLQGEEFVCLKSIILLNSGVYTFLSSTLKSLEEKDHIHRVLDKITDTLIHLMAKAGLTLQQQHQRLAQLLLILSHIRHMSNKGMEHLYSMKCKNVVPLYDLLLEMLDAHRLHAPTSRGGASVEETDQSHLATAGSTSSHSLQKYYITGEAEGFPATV
Progesterone receptor (Homo sapiens), sequence (P06401 whole entry, looked up): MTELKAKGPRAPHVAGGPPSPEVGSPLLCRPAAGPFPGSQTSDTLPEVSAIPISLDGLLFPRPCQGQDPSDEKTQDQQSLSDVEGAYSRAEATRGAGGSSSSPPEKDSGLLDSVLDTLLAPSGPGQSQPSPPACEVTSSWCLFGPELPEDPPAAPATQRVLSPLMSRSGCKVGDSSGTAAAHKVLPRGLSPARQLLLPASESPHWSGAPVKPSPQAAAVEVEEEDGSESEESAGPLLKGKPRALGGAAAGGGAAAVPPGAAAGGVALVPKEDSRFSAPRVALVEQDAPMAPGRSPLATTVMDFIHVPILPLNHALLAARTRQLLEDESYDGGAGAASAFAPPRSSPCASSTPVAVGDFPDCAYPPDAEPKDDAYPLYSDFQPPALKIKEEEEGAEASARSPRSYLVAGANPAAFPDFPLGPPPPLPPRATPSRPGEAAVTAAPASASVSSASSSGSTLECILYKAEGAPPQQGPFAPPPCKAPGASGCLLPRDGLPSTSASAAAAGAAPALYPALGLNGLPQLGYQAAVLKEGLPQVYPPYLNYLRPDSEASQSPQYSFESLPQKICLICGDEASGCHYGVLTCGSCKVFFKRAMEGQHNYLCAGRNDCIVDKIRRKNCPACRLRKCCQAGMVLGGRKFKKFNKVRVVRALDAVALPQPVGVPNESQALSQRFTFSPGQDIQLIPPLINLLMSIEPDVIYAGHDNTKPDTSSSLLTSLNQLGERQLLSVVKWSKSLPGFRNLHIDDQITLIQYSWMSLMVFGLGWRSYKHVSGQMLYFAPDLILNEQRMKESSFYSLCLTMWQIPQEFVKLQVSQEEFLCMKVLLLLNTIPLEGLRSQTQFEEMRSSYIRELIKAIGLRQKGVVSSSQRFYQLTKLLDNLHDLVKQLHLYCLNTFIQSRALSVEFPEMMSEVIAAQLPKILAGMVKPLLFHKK

CCOC=C(C(=O)OCC)C(=O)OCC
inactive: [1] | [2] | [3] | [4] | [5] | [6] | [7] | [8] | [9] | [10] | [11] | [12] | [13] | [14] | [15] | [16] | [17] | [18]

NC(=O)C1CO1 (configuration not stated)
inactive: [1] | [2] | [3] | [4] | [5] | [6] | [7] | [8] | [9] | [10] | [11] | [12] | [15] | [16] | [19] | [17] | [18] | [20]

CCc1cccc(C)c1N(C(=O)CS(=O)(=O)O)C(C)COC (configuration not stated)
inactive: [1] | [2] | [3] | [4] | [5] | [6] | [7] | [8] | [9] | [10] | [11] | [12] | [14] | [15] | [16] | [17] | [18] | [20]

CCC(=O)OC/C=C(\C)CCC=C(C)C
inactive: [1] | [2] | [3] | [4] | [5] | [6] | [7] | [8] | [9] | [10] | [11] | [12] | [13] | [14] | [15] | [16] | [19] | [17]

CCC1(C)C(=O)N(Cl)C(=O)N1Cl (configuration not stated)
inactive: [1] | [2] | [3] | [4] | [5] | [6] | [7] | [8] | [9] | [11] | [12] | [13] | [14] | [15] | [16] | [19] | [17] | [18]

CCn1c2ccccc2c2ccccc21
inactive: [1] | [2] | [3] | [4] | [5] | [6] | [7] | [8] | [9] | [10] | [11] | [12] | [14] | [15] | [16] | [19] | [17] | [18] | [20]

O=c1cc[nH]cc1
inactive: [1] | [2] | [3] | [4] | [5] | [6] | [7] | [8] | [9] | [10] | [11] | [12] | [14] | [15] | [16] | [19] | [17] | [20]
